40 compounds from PubChem BioAssay can be followed below.

As usually defined, the remaining activity is the signal under treatment as a percentage of the control signal.

A number with no mark means an inactive call. No rule for the calls is given here.

This test deals with Aerobactin synthetase IucA (Klebsiella pneumoniae, hypervirulent). In words: biochemical IucA inhibition screen of LOPAC library by absorbance (AID 1346212).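 Also: 100% = no compound wells and 0% = no enzyme wells.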 Conditions: IucA enzyme assay, absorbance (OD) readout; stronger effect = lower value;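 tested at 8 µM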.
On to `Cc1cnc(C(=O)NCCc2ccc(S(=O)(=O)NC(=O)NC3CCCCC3)cc2)cn1`, for which the remaining activity was 81%.
With `O=c1ccc2c(OCCCCc3ccccc3)c3ccoc3cc2o1` the figure was 123%; with `C=CCN1CCc2c(cc(O)c(O)c2Br)[C@@H](c2ccccc2)C1`, 116%; with `Cc1ccc(C(=O)O[C@H](C(=O)O)[C@@H](OC(=O)c2ccc(C)cc2)C(=O)O)cc1` (tested in a mixture with another compound), 112%.
On to `NC1=NCC2c3ccccc3Cc3ccccc3N12` (stereo not given), for which the remaining activity is 91.6%.
On to `CCCCN1CCC(COC(=O)c2cc(Cl)c(N)c3c2OCCO3)CC1`, for which the remaining activity is 109%.
With `CC(CCc1ccc(O)cc1)NCCc1ccc(O)c(O)c1` (stereo not given), the remaining activity is 98.4%.
Consider `CCC(=O)c1ccc2c(c1)N(CCCN(C)C)c1ccccc1S2`, for which the remaining activity is 88.8%.
In the case of `C[C@@H](NC(=O)/C(C#N)=C/c1ccc(O)c(O)c1)c1ccccc1`, the remaining activity was 97.8%.
For the compound `Cc1nc2sccn2c(=O)c1CCN1CCC(=C(c2ccccc2)c2ccc(F)cc2)CC1`, the remaining activity is 123%.
With `CC(C)(CO)Cc1cc(C(C)(C)C)c(O)c(C(C)(C)C)c1` the figure was 109%; with `CC(C)NC[C@@H](O)COc1ccc(CC(N)=O)cc1`, 117%; with `O=C(O)Cc1c[nH]c2ccc(O)cc12`, 101%.
With `N#C/C(=C\c1ccc(O)c(O)c1)C(=O)NCCc1ccccc1` the figure was 102%.
With `COc1ccc(CCN(C)CCc2ccc(OC)c(OC)c2)cc1OC` the figure was 122%; with `O=C1c2ccccc2-c2n[nH]c3cccc1c23`, 88.6%; with `OC[C@H]1NC[C@@H](O)[C@@H]1O`, 102%.
Consider `O=C1NC(=O)c2cc(Nc3ccccc3)c(Nc3ccccc3)cc21`, for which the remaining activity is 113%.
On to `COc1ccc([C@@H]2Sc3ccccc3N(CCN(C)C)C(=O)[C@@H]2OC(C)=O)cc1`, for which the remaining activity was 109%.
Turning to `Cc1[nH]c(=O)c(C#N)cc1-c1ccc2nccn2c1`, the remaining activity was 112%.
With `CC(C)(Sc1ccc(CCN(CCCCC2CCCCC2)C(=O)NC2CCCCC2)cc1)C(=O)O` the figure was 119%; with `N#C/C(=C\c1c[nH]c2ccccc12)C(=O)c1ccc(O)c(O)c1`, 97.5%; with `O=c1[nH]c(=O)n([C@H]2C[C@H](O)[C@@H](CO)O2)cc1/C=C/Br`, 123%.
For the compound `CC[N+](CC)(CC)CCOc1ccc(/C=C/c2ccccc2)cc1`, the remaining activity was 118%.
As for `COc1cccc(OC)c1OCCNCC1CSc2ccccc2O1` (stereo not given), the figure is 114%; as for `CCCCCCCC/C=C\CCCCCCCC(=O)NCCc1ccc(O)c(O)c1`, 109%; as for `NC(=O)OCC(COC(N)=O)c1ccccc1`, 100%.
As to `O=c1[nH]c(=O)c2nc3ccccc3nc2[nH]1`, the remaining activity is 114%.
As to `CC[n+]1c(/C=C/C=C2/N(C)c3ccccc3C2(C)C)sc2ccccc21`, the remaining activity is 93.2%.
`COc1cccc2c1[C@@H]1CN(CCCCn3c(=O)[nH]c4c(sc5ncc(-c6ccccc6)nc54)c3=O)C[C@@H]1CO2`: the remaining activity is 98.2%.
With `NCCCC(N)(C(=O)O)C(F)F` (stereo not given), the remaining activity was 121%.
As for `c1ccc2nc(C3=NCCN3)ccc2c1`, the figure is 121%; as for `CC(C)(C)c1onc(OCP(=O)(O)O)c1CC(N)C(=O)O` (stereo not given), 112%.
As for `COC(=O)Nc1nc2ccc(C(=O)c3cccs3)cc2[nH]1`, the figure is 117%.
With `CC(C)COC(=O)OCN1C(=O)CN(CCN2CC(=O)N(COC(=O)OCC(C)C)C(=O)C2)CC1=O` the figure was 96.8%.
As for `CCN(CC)CCOC(=O)c1cc(Cl)c(N)cc1OC`, the remaining activity was 103%.
With `C[C@]1(C2CCCC2)Cc2cc(OCC(=O)O)c(Cl)c(Cl)c2C1=O`, the remaining activity was 113%.
With `OC[C@H]1O[C@@H](n2cnc3c(N[C@H]4CC5CCC4C5)ncnc32)[C@H](O)[C@@H]1O` (stereo not given in full) the figure was 99.3%.
Consider `COc1ccc2c(c1OC)C(=O)O[C@@H]2[C@H]1c2c(cc3c(c2OC)OCO3)CCN1C`, for which the remaining activity is 112%.
With `Nc1ncnc2c1ncn2C1CCCO1` (stereo not given) the figure was 75.8%.
